Results as given in PubChem BioAssay (Tox21).
A number with no mark means an inactive call. Inconclusive results are not listed. A call without a number means that no potency is given here. Active and inactive are the calls of the source. Unless noted, calls come from the whole dose curve; as a rule, active = well fitted curve in the direction sought with a large enough effect in the repeat runs; inconclusive = weak or mixed curves; inactive = no such curve, though single readings can be large; an effect the other way counts as inactive or inconclusive.

Tests used:
[1] = qHTS assay to identify small molecule agonists of the hypoxia (HIF-1) signaling pathway (AID 1224846; active = well fitted activation curve with a large enough effect in the signal ratio in the repeat runs, not every such curve was filed as active; the % refers to the signal ratio)
Summary of the method: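 Agonist mode reporter screen. ME-180 cells stably expressing bla under HRE control received test compounds in DMSO for 17 hrs (37C, 5% CO2), and beta-lactamase activity was then detected with the CCF4-AM FRET substrate.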

[2] = qHTS assay to identify small molecule agonists of H2AX - cell viability counter screen (AID 1224847; calls by dose curve; note: top concentration of the series differs between compounds; nearly all actives have a fitted effect of over 30% in size)
Summary of the method: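 Quantitative HTS viability measurement: CHO-K1 wild-type cells in serum (10% FBS) medium, short 3 hr drug exposure at 37C with 0.76% DMSO, CellTiter-Glo luminescent detection.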

[3] = qHTS assay to identify small molecule antagonists of the estrogen related receptor (ERR) signaling pathway from Tox21 library (AID 1224848); note: nearly all actives have a fitted effect of over 50% in size; note: potency is the fitted concentration of half-maximal effect
Summary of the method: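 Compounds dissolved in DMSO are pin-transferred onto ERR reporter cells (2,000 per well) that have settled for 6 h at 37 C. Plates then incubate 18 h at 37 C before ONE-Glo luciferase reagent and a luminescence read 30 min later.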

[4] = qHTS assay to identify small molecule agonists of the estrogen related receptor (ERR) signaling pathway from Tox21 library (AID 1224849; calls by dose curve; note: nearly all actives have a fitted effect of over 15% in size); settings: ERR reporter cell line, ONE-Glo luciferase, 18 h; at 92.4 µM (top of the series) unless noted
Summary of the method: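 Quantitative HTS in agonist format: NTP ERR cell line, compounds transferred in DMSO after 6 h plating, 18 h incubation at 37 C, ONE-Glo luminescence endpoint.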

[5] = qHTS RealTime-Glo MT Cell Viability Assay in HepG2 cells - 24 hour (AID 1224867); note: nearly all actives have a fitted effect of over 50% in size
Summary of the method: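 Cell number in HepG2 cultures estimated from NanoLuc luminescence generated by metabolic reduction of a prosubstrate by living cells. The homogeneous, nonlytic format allowed repeated reads at 0, 8, 16, 24, 32 and 40 h of compound exposure.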

[6] = qHTS RealTime-Glo MT Cell Viability Assay in HEK293 cells - 32 hour (AID 1224868); note: top concentration of the series differs between compounds; nearly all actives have a fitted effect of over 50% in size
Summary of the method: (§1)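 Homogeneous bioluminescent viability format in HEK293 cells (600 cells/well). Following 5 h at 37 C/5% CO2, 23 nL compound was pintooled; the signal was measured repeatedly during 40 h incubation.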

[7] = A CellTox Green Cytotoxicity Assay to monitor cytotoxicity in HEK293 cells - 0 hour (AID 1224869); note: nearly all actives have a fitted effect of over 50% in size
Summary of the method: (§2)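 Dead-cell fluorescence measured kinetically: asymmetric cyanine dye, HEK293, 600 cells/well, 5 h settle, 23 nL cpd/DMSO, 37 C, reads 0–40 h every 8 h.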

[8] = qHTS RealTime-Glo MT Cell Viability Assay in HepG2 cells - 40 hour (AID 1224870); note: nearly all actives have a fitted effect of over 50% in size
Summary of the method: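 HepG2 cells (600/well) mixed with RealTime-Glo MT reagent, settled 5 h at 37 C/5% CO2 before compound addition. Nonlytic NanoLuc luminescence from viable-cell prosubstrate reduction read repeatedly during 40 h treatment at 37 C.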

[9] = A CellTox Green Cytotoxicity Assay to monitor cytotoxicity in HEK293 cells - 40 hour (AID 1224871); note: nearly all actives have a fitted effect of over 45% in size
Summary of the method: as §2

[10] = qHTS RealTime-Glo MT Cell Viability Assay in HEK293 cells - 16 hour (AID 1224872)
Summary of the method: as §1

Row | Compound | outcome [1] | Potency [2] | Potency [3] | activity change, positive = activation [4] | outcome [5] | Potency [6] | outcome [7] | outcome [8] | Potency [9] | Potency [10] | activation [1] | activity change, negative = cytotoxicity [2] | activity, negative = inhibition [3] | activity change, negative = cytotoxicity [5] | activity change, negative = cytotoxic [6] | cytotoxicity [7] | activity change, negative = cytotoxic [8] | cytotoxicity increase [9] | activity change, negative = cytotoxicity [10]
1 | COc1nccnc1NS(=O)(=O)c1ccc(N)cc1 | inactive | inactive | inactive | -1.96% [at 42.5 µM] | inactive | inactive | inactive | inactive | inactive | inactive |  |  |  |  |  |  |  |  | 
2 | C[Si](C)(C)C | inactive | inactive | inactive | -1.98% | inactive | inactive | inactive | inactive | inactive | inactive |  |  |  |  |  |  |  |  | 
3 | COC(=O)CCc1ccc(OCC(O)CNC(C)C)cc1 (stereo not given) | inactive | inactive | inactive | 8.83% [at 42.5 µM] | inactive | inactive | inactive | inactive | inactive | inactive |  |  |  |  |  |  |  |  | 
4 | C=C(C)C(=O)OCCOP(=O)(O)OCCOC(=O)C(=C)C | inactive | inactive | inactive | 5.76% | inactive | inactive | inactive | inactive | inactive | inactive |  |  |  |  |  |  |  |  | 
5 | C=C1CC/C=C(\C)CC[C@@H]2[C@@H]1CC2(C)C | inactive | inactive | inactive | 0.265% | inactive | inactive | inactive | inactive | inactive | inactive |  |  |  |  |  |  |  |  | 
6 | CCn1ccc(NS(=O)(=O)c2ccc(N)cc2)nc1=O | inactive | inactive | inactive | 3.61% [at 42.5 µM] | inactive | inactive | inactive | inactive | inactive | inactive |  |  |  |  |  |  |  |  | 
7 | COc1cc(N)ccc1C | inactive | inactive | 27 µM (active) | -31.2% | inactive | inactive | inactive | inactive | inactive | inactive |  |  |  |  |  |  |  |  | 
8 | CCC(C=O)CC | inactive | inactive | inactive | 2.68% | inactive | inactive | inactive | inactive | inactive | inactive |  |  |  |  |  |  |  |  | 
9 | O=C(CS(=O)Cc1ccco1)NC/C=C\COc1cc(CN2CCCCC2)ccn1 (stereo not given) | inactive | inactive | inactive | 7.25% [at 42.5 µM] | inactive | inactive | inactive | inactive | inactive | inactive |  |  |  |  |  |  |  |  | 
10 | O=C1c2ccccc2C(=O)N1CCl | inactive | inactive | inactive | 0.282% | inactive | inactive | inactive | inactive | inactive | inactive |  |  |  |  |  |  |  |  | 
11 | CCCCC(CC)COCCO (stereo not given) | inactive | inactive | inactive | 5.52% | inactive | inactive | inactive | inactive | inactive | inactive |  |  |  |  |  |  |  |  | 
12 | Cc1cccc(C)c1OCC(C)N (stereo not given) | inactive | inactive | inactive | -2% [at 42.5 µM] | inactive | inactive | inactive | inactive | inactive | inactive |  |  |  |  |  |  |  |  | 
13 | O=S(O)(O)=S |  |  |  | 4.43% [at 8.39 µM] |  |  |  |  |  |  | -1% [at 7.01 µM] | 0.0189% [at 14 µM] | 8.94% [at 8.39 µM] | 4.23% [at 6.97 µM] | 0.732% [at 6.97 µM] | 0.0066% [at 6.97 µM] | 5.36% [at 6.97 µM] | -0.26% [at 6.97 µM] | 0.498% [at 6.97 µM]
14 | CCCCCCCCCCCCCC | inactive | inactive | inactive | 2.93% | inactive | inactive | inactive | inactive | inactive | inactive |  |  |  |  |  |  |  |  | 
15 | C=C(C)C(=O)OCCNC(C)(C)C | inactive | inactive | inactive | -2.14% | inactive | inactive | inactive | inactive | inactive | inactive |  |  |  |  |  |  |  |  | 
16 | CCCC/C=C\CCCCCCCCCC=O | inactive | inactive | inactive | 2.29% | inactive | inactive | inactive | inactive | inactive | inactive |  |  |  |  |  |  |  |  | 
17 | CC(=O)NCc1c(I)c(NC(C)=O)c(I)c(C(=O)O)c1I | inactive | inactive | inactive | 6.18% [at 42.5 µM] | inactive | inactive | inactive | inactive | inactive | inactive |  |  |  |  |  |  |  |  | 
18 | CC(C)(C)NC(N)=O | inactive | inactive | inactive | 2.65% |  | inactive | inactive | inactive | inactive | inactive |  |  |  |  |  |  |  |  | 
19 | O=C(NCCN1CCOCC1)c1ccc(Cl)cc1 | inactive | inactive | inactive | 9.75% [at 42.5 µM] | inactive | inactive |  | inactive | inactive | inactive |  |  |  |  |  |  |  |  | 
20 | COc1ccc2nc(SCc3ncc(C)c(OC)c3C)[nH]c2c1 | inactive | inactive | inactive | -13.6% [at 42.5 µM] | inactive |  | inactive | inactive | inactive |  |  |  |  |  |  |  |  |  | 
21 | CC(=O)N[C@@H](CCC(=O)O)C(=O)O | inactive | inactive | inactive | 5.46% [at 42.5 µM] | inactive |  | inactive | inactive | inactive | inactive |  |  |  |  |  |  |  |  | 
